Assay results: PubChem BioAssay (NCATS)
Records with an inconclusive call do not appear. Calls of active or inactive are those of the source. The call rests on the fitted dose curve; in most records, active means well fitted inhibition curve with a large enough effect; inconclusive means small, poorly fitted or top-dose-only effect; inactive means no such curve, though single readings can be large or run the other way.

Assay: Primary qHTS for small molecule stabilizers of the endoplasmic reticulum resident proteome: Secreted ER Calcium Modulated Protein (SERCaMP) assay (AID 1508630)
Conditions: SH-SY5Y GLuc-SERCaMP (Gaussia luciferase released on ER calcium loss) secretion, thapsigargin, luminescence; series mostly up to 38.4 µM
How it was run: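 GLuc-SERCaMP-expressing SH-SY5Y cells, pretreated 16 h with compound, are challenged with thapsigargin to empty ER calcium stores; after 4 h, coelenterazine is added directly to the medium and luminescence is imaged.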

Potency, inactive:
Clc1ccccc1-c1ccc2ncnc(N3CCNCC3)c2c1
CCNc1ncc2nc(-c3cccs3)c(=O)n(C)c2n1
COCCn1c(=O)c(-c2cn(C)c3ccccc23)nc2cnc(N3CCOCC3)nc21
CN(C)c1ccc(-c2cc(Nc3ccc(F)cc3)ncn2)cc1
COc1ncc2nc(-c3cccs3)c(=O)n(CCc3ccccc3)c2n1
COc1ncc2nc(-c3ccccc3)c(=O)n(-c3ccccc3)c2n1
Cc1noc(C)c1-c1nccc(N2CCOCC2)n1
FC(F)(F)c1ccccc1-c1cc(NCc2ccccc2)ncn1
Cn1c(=O)c(-c2ccc(Cl)cc2)nc2cnc(Nc3ccccc3)nc21
COc1ccc(Oc2ncc3nc(-c4ccc(Cl)cc4)c(=O)n(C[C@H]4CCCO4)c3n2)cc1
COc1cccc(Nc2ncc3nc(C)c(=O)n(C4CC4)c3n2)c1
COc1cccc(Cn2c(=O)c(-c3cc(F)cc(F)c3)nc3cnc(N(C)C)nc32)c1
CNc1nc(-c2ccc3c(c2)OCO3)nc2ccccc12
COc1cccc(Cn2c(=O)c(C)nc3cnc(OC)nc32)c1
Cc1nc2cncnc2n(C2CC2)c1=O
COc1cccc(Cn2c(=O)cnc3cncnc32)c1
COCCn1c(=O)c(-c2cc(F)cc(F)c2)nc2cnc(N3CCOCC3)nc21
CN(C)C(=O)c1ccc(-c2cc(NCc3cccnc3)ncn2)cc1
Cc1noc(C)c1-c1cc(NCc2cccnc2)ncn1
CS(=O)(=O)Nc1cccc(-c2ccc3ncnc(NCCN4CCOCC4)c3c2)c1
COCCn1c(=O)c(C)nc2cnc(N(C)C)nc21
COc1ccc2[nH]cc(CCNc3ncnc4ccc(-c5cccnc5)cc34)c2c1
Cn1c(=O)c(-c2cccc(C#N)c2)nc2cnc(Oc3ccccc3)nc21
O=c1c(-c2cc(F)cc(F)c2)nc2cnc(N3CCOCC3)nc2n1Cc1cccs1
CNc1ncnc2ccc(-c3ccccc3CN(C)C)cc12
CN(C)C(=O)c1ccc(-c2cc(Nc3ccccc3)ncn2)cc1
COc1cccc(Nc2ncc3ncc(=O)n(CCc4ccccc4)c3n2)c1
O=c1c(-c2ccc(F)cc2)nc2cnc(N3CCNCC3)nc2n1C1CC1
COc1ccc(-c2nc3cnc(Nc4cccc(OC)c4)nc3n(C[C@H]3CCCO3)c2=O)cc1
COc1cccc(-c2ccc3ncnc(NCc4ccccc4)c3c2)c1
Cc1ccccc1-c1cc(N(C)C)ncn1
Cc1cccc(CNc2cc(-c3c(C)noc3C)ncn2)c1
COc1ccccc1CNc1cc(-c2c(C)noc2C)ncn1
Cn1c(=O)c(-c2ccc(Cl)cc2)nc2cnc(N3CCOCC3)nc21
COc1ncc2nc(C)c(=O)n(C3CC3)c2n1
Cc1noc(C)c1-c1ccc2ncnc(N3CCN(C)CC3)c2c1
CN(C)c1ccc(-c2ccc3ncnc(-n4ccnc4)c3c2)cc1
O=c1cnc2cncnc2n1Cc1ccccc1Cl
CCNc1ncc2ncc(=O)n(CCOC)c2n1
COc1ccccc1-c1cncnc1NCCNC(C)=O
